Among the test systems are HCT-15 colon; HT29 colon; SNB-75 CNS; SNB-19 CNS; U251 CNS; PC-3 prostate; SK-MEL-5 melanoma; UACC-62 melanoma; LOX IMVI melanoma; SK-MEL-28 melanoma; SK-MEL-2 melanoma; EKVX NSCLC; SN12C renal; UO-31 renal; TK-10 renal; ACHN renal; CAKI-1 renal; A498 renal; CCRF-CEM leukemia; MOLT-4 leukemia.
Test in all cases: NCI-60 one-dose screen, 48 h (100 = growth as untreated, 0 = no growth, -100 = all killed)
Holding throughout (settings): 10 µM unless noted

We go through eight compounds from PubChem BioAssay (NCI).

Compounds without any hit were thinned out: in the full panel of roughly 83,000, 20% have a hit.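 In brief: 96-well plates, 48 h treatment, single concentration, percent growth endpoint.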 Unmarked numbers belong to inactive results. The source made the active and inactive calls. Rule for the calls: active = growth percent below 10; inactive = the rest.

On to `CC(Br)C(O)c1cc2c(cc1Br)OCO2` (stereo not given), for which the growth in the assay on HCT-15 colon is 102%; with HT29 colon, 114%; with SNB-75 CNS, 88%; with SNB-19 CNS, 112%; with U251 CNS, 102%; in the assay with PC-3 prostate, 98.6%. Moreover, the growth in the assay with SK-MEL-5 melanoma was 102%; in the assay on UACC-62 melanoma, 98.9%; in the assay on LOX IMVI melanoma, 93.2%; with SK-MEL-28 melanoma, 108%; with SK-MEL-2 melanoma, 115%; with EKVX NSCLC, 104%. Also, the growth is 112% in the assay with SN12C renal; 88.6% in the assay on UO-31 renal; 114% with TK-10 renal; 109% with ACHN renal; 90.5% in the assay with CAKI-1 renal; 127% in the assay with A498 renal. Also, the values for the growth in the assay with CCRF-CEM leukemia and in the assay on MOLT-4 leukemia were 101% and 104%, respectively.
For `Nc1ccc(S(=O)(=O)c2ccc(Cl)cc2)cc1`, the growth is 97.8% in the assay with HCT-15 colon; 98.1% with HT29 colon; 79.7% in the assay with SNB-75 CNS; 93.9% in the assay with SNB-19 CNS; 105% in the assay with U251 CNS; 89.7% with PC-3 prostate. The growth with SK-MEL-5 melanoma is 95.2%; in the assay with UACC-62 melanoma, 85.8%; with LOX IMVI melanoma it was 95.6%; in the assay with SK-MEL-28 melanoma, 102%; with SK-MEL-2 melanoma, 98.4%; in the assay on EKVX NSCLC, 94.7%. In addition, the growth was 95.3% in the assay with SN12C renal; 86.4% in the assay on UO-31 renal; 96.4% in the assay with TK-10 renal; 97.1% in the assay with ACHN renal; 93.6% in the assay with CAKI-1 renal; 108% with A498 renal. For the same compound, the growth in the assay on CCRF-CEM leukemia is 111%; in the assay on MOLT-4 leukemia, 103%.
Consider `O=C(OCCCCOC(=O)n1cnc2ccccc21)n1cnc2ccccc21`, for which the growth is 103% in the assay on HCT-15 colon; 97% with HT29 colon; 96% in the assay on SNB-75 CNS; 97.7% in the assay with SNB-19 CNS; 99.5% in the assay with U251 CNS; 91.8% in the assay on PC-3 prostate. The growth with SK-MEL-5 melanoma was 101%; with UACC-62 melanoma, 96.3%; with LOX IMVI melanoma, 92.9%; with SK-MEL-28 melanoma it was 108%; in the assay with SK-MEL-2 melanoma, 101%; in the assay with EKVX NSCLC, 98.7%. The growth with SN12C renal was 96%; with UO-31 renal, 78.9%; in the assay with TK-10 renal, 110%; with ACHN renal it was 101%; with CAKI-1 renal, 93.2%; in the assay with A498 renal, 89.3%. In addition, the results for the growth in the assay with CCRF-CEM leukemia and in the assay with MOLT-4 leukemia were 101% and 86.2%, respectively.
For `COc1cc(-c2csc(NC(=O)Nc3ccc(Cl)cc3Cl)n2)cc(OC)c1OC`, the growth with HCT-15 colon was 23%; in the assay with HT29 colon, 10.8%; in the assay with SNB-75 CNS it was 4.13% (active); with SNB-19 CNS it was 41.7%; in the assay with U251 CNS, 25.7%; in the assay on PC-3 prostate, 18.7%. Moreover, the growth was 18.4% in the assay on SK-MEL-5 melanoma; 30.9% in the assay with UACC-62 melanoma; 28.9% in the assay on LOX IMVI melanoma; 62.6% in the assay on SK-MEL-28 melanoma; 62.7% in the assay on SK-MEL-2 melanoma; 46.6% in the assay with EKVX NSCLC. Besides, the growth in the assay with SN12C renal was 59.5%; in the assay with UO-31 renal, 34.6%; with TK-10 renal it was 54.6%; in the assay on ACHN renal, 30.3%; in the assay with CAKI-1 renal it was 37.8%; with A498 renal, 34.8%. The growth is 33.3% with CCRF-CEM leukemia and 33.4% in the assay on MOLT-4 leukemia.
As to `Nc1ccccc1C#C/C=C\C#Cc1cccc(O)c1`, the growth in the assay with HCT-15 colon was 44.1%; with HT29 colon, 76.2%; in the assay with SNB-75 CNS, 42.8%; in the assay on SNB-19 CNS, 88.4%; in the assay with U251 CNS, 43%; in the assay on PC-3 prostate, 64.2%. In addition, the growth in the assay with SK-MEL-5 melanoma is 34%; in the assay on UACC-62 melanoma, 23.8%; in the assay with LOX IMVI melanoma, 45.8%; with SK-MEL-28 melanoma, 81.7%; in the assay with SK-MEL-2 melanoma it was 20.2%; in the assay with EKVX NSCLC, 71.8%. Besides, the growth in the assay on SN12C renal is 67.2%; in the assay on UO-31 renal, 12.4%; in the assay with TK-10 renal, 83.8%; with ACHN renal it was 36.4%; in the assay with CAKI-1 renal, 31.3%; in the assay on A498 renal, 78.6%. Besides, the growth was 32% in the assay with CCRF-CEM leukemia and 27.1% in the assay on MOLT-4 leukemia.
For the compound `COc1ccc(C(=O)N2CCN(C(=O)c3cc(OC)c(OC)c(OC)c3)CC2)cc1OCCCCOc1cc2c(cc1OC)C(=O)N1CCC[C@H]1C=N2`, the growth in the assay on HCT-15 colon was 118%; in the assay on HT29 colon it was 45.8%; in the assay on SNB-75 CNS it was 110%; in the assay with SNB-19 CNS, 99.4%; in the assay on U251 CNS, 101%; in the assay with PC-3 prostate it was 104%. For the same compound, the growth in the assay with SK-MEL-5 melanoma is 71%; in the assay with UACC-62 melanoma, 97.2%; with LOX IMVI melanoma it was 106%; with SK-MEL-28 melanoma, 136%; in the assay with SK-MEL-2 melanoma it was 31.9%; in the assay with EKVX NSCLC, 113%. Further, the growth with SN12C renal is 97.9%; with UO-31 renal it was 32.7%; in the assay on TK-10 renal, 157%; with ACHN renal, 105%; in the assay with CAKI-1 renal it was 81.4%; in the assay with A498 renal, 95.5%. Also, the growth with CCRF-CEM leukemia was 86.4%; with MOLT-4 leukemia it was 108%.
For `NC(=O)c1cccc(N2Cc3ccccc3OC3=C2C(=O)c2c(O)ccc(O)c2C3=O)c1`, the growth in the assay with HCT-15 colon was -49.7% (active); in the assay with HT29 colon it was -55.8% (active); with SNB-75 CNS it was 6.48% (active); with SNB-19 CNS it was 1% (active); with U251 CNS, -7.38% (active); in the assay on PC-3 prostate it was -44.5% (active). Further, the growth was -7.12% (active) in the assay with SK-MEL-5 melanoma; -86.1% (active) with UACC-62 melanoma; -63.5% (active) in the assay on LOX IMVI melanoma; -85.6% (active) in the assay with SK-MEL-28 melanoma; -38.7% (active) in the assay with SK-MEL-2 melanoma; -0.27% (active) in the assay on EKVX NSCLC. Moreover, the growth in the assay with SN12C renal was -53.5% (active); with UO-31 renal it was -86.7% (active); in the assay on TK-10 renal it was -99.7% (active); in the assay on ACHN renal it was -93.7% (active); in the assay with CAKI-1 renal, -99.4% (active); with A498 renal, 62.1%. For the same compound, the growth was -8.27% (active) with CCRF-CEM leukemia and -36.2% (active) in the assay on MOLT-4 leukemia.
On to `C/C1=C\CCC2(C)OC2CC2CCC(C)(O)C(CC1)C2(C)C` (stereo not given), for which the growth in the assay on HCT-15 colon was 89.4%; in the assay on HT29 colon, 107%; with SNB-75 CNS it was 108%; in the assay with SNB-19 CNS, 87.7%; in the assay with U251 CNS, 91%; with PC-3 prostate, 85.2%. Besides, the growth was 84.8% in the assay with SK-MEL-5 melanoma; 88% in the assay on UACC-62 melanoma; 101% in the assay with LOX IMVI melanoma; 119% in the assay on SK-MEL-28 melanoma; 106% in the assay with SK-MEL-2 melanoma; 81.1% in the assay with EKVX NSCLC. The growth in the assay on SN12C renal was 101%; in the assay on UO-31 renal, 99.2%; in the assay on TK-10 renal, 97%; in the assay with ACHN renal, 92.5%; in the assay on CAKI-1 renal it was 87.7%; in the assay on A498 renal, 106%. The growth was 84.1% in the assay with CCRF-CEM leukemia and 97.9% in the assay with MOLT-4 leukemia.
